# Data: PubChem BioAssay (NCI)
# The panel holds about 79,000 compounds, 15% with a hit somewhere; the sample as a whole holds those more often. Values without a mark were called inactive. The source made the active and inactive calls. No stated cut-off is given here; in the data, active means growth inhibition above about 70%; inactive means the rest.
# What was measured:
# [1] = NCI Yeast Anticancer Drug Screen. Data for the rad52 strain (AID 147);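 further: 0% = growth of vehicle-treated control cultures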; conditions: S. cerevisiae rad52 mutant growth inhibition, hits give high values
# Summary of the method: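 Inhibition of yeast growth, referenced to vehicle controls, was the measured output for a strain with defective DNA damage repair.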
# [2] = NCI Yeast Anticancer Drug Screen. Data for the wt1 strain (AID 149);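 further: 0% = growth of vehicle-treated wt1 cultures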; conditions: S. cerevisiae wt1 strain (SPY 50644) growth inhibition, hits give high values
# Summary of the method: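 wt1 yeast, compound-treated; % growth inhibition vs vehicle control.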
# [3] = NCI Yeast Anticancer Drug Screen. Data for the rad50EPP+ strain (AID 151);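 further: 0% = growth of vehicle-treated control cultures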; conditions: S. cerevisiae rad50 mutant strain, hits give high values
# Summary of the method: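 Genetically defined yeast (rad50EPP+, DNA damage repair alteration) is grown with compound, and inhibition of growth is expressed relative to vehicle-treated controls.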
# [4] = NCI Yeast Anticancer Drug Screen. Data for the mgt1 strain (AID 153); conditions: S. cerevisiae mgt1 mutant growth inhibition, hits give high values
# Summary of the method: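 In the mgt1 strain, test compounds were added and growth inhibition was determined relative to vehicle-treated controls.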
# [5] = NCI Yeast Anticancer Drug Screen. Data for the rad50 strain (AID 155);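 further: 0% = growth of vehicle-only cultures of the same strain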; conditions: S. cerevisiae rad50 strain growth inhibition, hits give high values
# Summary of the method: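 Genetically altered yeast (DNA repair pathway); compound treatment; growth inhibition vs vehicle ctrl.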
# [6] = NCI Yeast Anticancer Drug Screen. Data for the mec2-1 strain (AID 157); conditions: S. cerevisiae mec2-1 strain, hits give high values
# Summary of the method: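 Each compound was tested on mec2-1 yeast, a strain altered in DNA damage repair or cell cycle control. Growth inhibition is reported relative to vehicle.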
# [7] = NCI Yeast Anticancer Drug Screen. Data for the rad14 strain (AID 159);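 further: 0% = growth of vehicle-treated control cultures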; conditions: S. cerevisiae rad14 strain growth inhibition, hits give high values
# Summary of the method: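 Test compounds were applied to a repair-deficient yeast strain. Its growth was then compared with that of cultures given vehicle alone, and inhibition was expressed relative to those controls.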
# [8] = NCI Yeast Anticancer Drug Screen. Data for the sgs1 mgt1 strain (AID 161);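 further: 0% = growth of cultures given vehicle only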; conditions: S. cerevisiae sgs1 mgt1 strain, hits give high values
# Summary of the method: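 Genetically altered yeast, compound exposure, growth inhibition relative to vehicle.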
# [9] = NCI Yeast Anticancer Drug Screen. Data for the CLN2oe strain (AID 163);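 further: 0% = growth of vehicle-only control cultures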; conditions: S. cerevisiae CLN2oe strain, hits give high values
# Summary of the method: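 First, the altered yeast strain was treated with each compound; second, its growth was measured; finally, inhibition was derived by comparison with vehicle controls.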
# [10] = NCI Yeast Anticancer Drug Screen. Data for the cln2 rad14 strain (AID 165);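 further: 0% = growth equal to vehicle treated cultures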; conditions: S. cerevisiae cln2 rad14 strain, hits give high values
# Summary of the method: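 Test compounds were added to cln2 rad14 yeast cultures; inhibition of growth was then determined by comparison with vehicle treatment.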
# [11] = NCI Yeast Anticancer Drug Screen. Data for the bub3 strain (AID 167); conditions: S. cerevisiae bub3 mutant strain, hits give high values
# Summary of the method: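 Yeast carrying a defined mutation is treated with each compound, and growth is compared with that of vehicle-exposed cells to give inhibition.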
# [12] = NCI Yeast Anticancer Drug Screen. Data for the wt2 strain (AID 169);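 further: 0% = growth of vehicle-treated yeast cultures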; conditions: S. cerevisiae wt2 strain growth inhibition, hits give high values
# Summary of the method: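 The panel's yeast strains carry defined changes in DNA repair or cell cycle genes. Each strain is grown with compound, and growth loss is scored relative to vehicle.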
# [13] = NCI Yeast Anticancer Drug Screen. Data for the sgs1 strain (AID 173);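 further: 0% = growth of vehicle-only control cultures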; conditions: S. cerevisiae sgs1 mutant, hits give high values
# Summary of the method: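 Vehicle-treated cultures served as reference for growth inhibition of a yeast strain altered in DNA damage repair or cell cycle control after compound exposure.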
# [14] = NCI Yeast Anticancer Drug Screen. Data for the mlh1 rad18 strain (AID 175); conditions: S. cerevisiae mlh1 rad18 strain growth inhibition, hits give high values
# Summary of the method: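 Inhibition values reflect reduced growth of mutant yeast versus vehicle-treated controls following compound exposure; the mutations affect DNA damage repair.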
# [15] = NCI Yeast Anticancer Drug Screen. Data for the rad18 strain (AID 177); conditions: S. cerevisiae rad18 mutant growth inhibition, hits give high values
# Summary of the method: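 Steps: expose repair-mutant yeast to compound; measure growth; express as inhibition relative to vehicle control.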
# [16] = at 5.0 µM (retest, dose inferred, filed as 0.5)
# [17] = at 50.0 µM (retest, dose inferred, filed as 5.0)
structure (smiles),measurement,setting,value
N#CC(=Nc1ccccc1F)Nc1ccccc1F,growth inhibition,[1]; at 1.2 µM,-3%
same,growth inhibition,[1]; at 3.7 µM,-3%
same,growth inhibition,[1]; at 11.0 µM,-2%
same,growth inhibition,[1]; at 33.0 µM,8%
same,growth inhibition,[1]; at 100.0 µM,9%
same,growth inhibition,[2]; at 1.2 µM,-5%
same,growth inhibition,[2]; at 3.7 µM,-3%
same,growth inhibition,[2]; at 11.0 µM,-11%
same,growth inhibition,[2]; at 33.0 µM,-10%
same,growth inhibition,[2]; at 100.0 µM,-7%
same,growth inhibition,[3]; at 1.2 µM,6%
same,growth inhibition,[3]; at 3.7 µM,11%
same,growth inhibition,[3]; at 11.0 µM,21%
same,growth inhibition,[3]; at 33.0 µM,29%
same,growth inhibition,[3]; at 100.0 µM,20%
same,growth inhibition,[4]; at 1.2 µM,-5%
same,growth inhibition,[4]; at 3.7 µM,-4%
same,growth inhibition,[4]; at 11.0 µM,-4%
same,growth inhibition,[4]; at 33.0 µM,2%
same,growth inhibition,[4]; at 100.0 µM,-2%
same,growth inhibition,[5]; at 1.2 µM,0%
same,growth inhibition,[5]; at 3.7 µM,2%
same,growth inhibition,[5]; [16],-6%
same,growth inhibition,[5]; at 11.0 µM,-1%
same,growth inhibition,[5]; at 33.0 µM,5%
same,growth inhibition,[5]; [17],-1%
same,growth inhibition,[5]; at 50.0 µM,-2.35%
same,growth inhibition,[5]; at 100.0 µM,5%
same,growth inhibition,[6]; at 1.2 µM,-4%
same,growth inhibition,[6]; at 3.7 µM,-1%
same,growth inhibition,[6]; [16],-4%
same,growth inhibition,[6]; at 11.0 µM,-4%
same,growth inhibition,[6]; at 33.0 µM,8%
same,growth inhibition,[6]; [17],8%
same,growth inhibition,[6]; at 50.0 µM,-2.55%
same,growth inhibition,[6]; at 100.0 µM,10%
same,growth inhibition,[7]; at 1.2 µM,-5%
same,growth inhibition,[7]; at 3.7 µM,-4%
same,growth inhibition,[7]; at 11.0 µM,-4%
same,growth inhibition,[7]; at 33.0 µM,10%
same,growth inhibition,[7]; at 100.0 µM,12%
same,growth inhibition,[8]; [16],-3%
same,growth inhibition,[8]; [17],15%
same,growth inhibition,[8]; at 50.0 µM,12.1%
same,growth inhibition,[9]; at 1.2 µM,1%
same,growth inhibition,[9]; at 3.7 µM,0%
same,growth inhibition,[9]; at 11.0 µM,5%
same,growth inhibition,[9]; at 33.0 µM,11%
same,growth inhibition,[9]; at 100.0 µM,26%
same,growth inhibition,[10]; [16],-1%
same,growth inhibition,[10]; [17],-3%
same,growth inhibition,[10]; at 50.0 µM,-0.6%
same,growth inhibition,[11]; at 1.2 µM,-3%
same,growth inhibition,[11]; at 3.7 µM,-3%
same,growth inhibition,[11]; [16],-2%
same,growth inhibition,[11]; at 11.0 µM,-1%
same,growth inhibition,[11]; at 33.0 µM,5%
same,growth inhibition,[11]; [17],3%
same,growth inhibition,[11]; at 50.0 µM,8.55%
same,growth inhibition,[11]; at 100.0 µM,-2%
same,growth inhibition,[12]; at 1.2 µM,-2%
same,growth inhibition,[12]; at 3.7 µM,-3%
same,growth inhibition,[12]; at 11.0 µM,-5%
same,growth inhibition,[12]; at 33.0 µM,2%
same,growth inhibition,[12]; at 100.0 µM,3%
same,growth inhibition,[13]; at 1.2 µM,-3%
same,growth inhibition,[13]; at 3.7 µM,-7%
same,growth inhibition,[13]; at 11.0 µM,-6%
same,growth inhibition,[13]; at 33.0 µM,12%
same,growth inhibition,[13]; at 100.0 µM,24%
same,growth inhibition,[14]; [16],-7%
same,growth inhibition,[14]; [17],0%
same,growth inhibition,[14]; at 50.0 µM,66.8%
same,growth inhibition,[15]; at 1.2 µM,-6%
same,growth inhibition,[15]; at 3.7 µM,-7%
same,growth inhibition,[15]; at 11.0 µM,-10%
same,growth inhibition,[15]; at 33.0 µM,-2%
same,growth inhibition,[15]; at 100.0 µM,9%
NC1=NNC2(C(N)=N1)c1ccccc1-c1ccccc12,growth inhibition,[1]; at 1.2 µM,-18%
same,growth inhibition,[1]; at 3.7 µM,-14%
same,growth inhibition,[1]; at 11.0 µM,-16%
same,growth inhibition,[1]; at 33.0 µM,16%
same,growth inhibition,[1]; at 100.0 µM,96% (active)
same,growth inhibition,[2]; at 1.2 µM,4%
same,growth inhibition,[2]; at 3.7 µM,3%
same,growth inhibition,[2]; at 11.0 µM,-4%
same,growth inhibition,[2]; at 33.0 µM,12%
same,growth inhibition,[2]; at 100.0 µM,97% (active)
same,growth inhibition,[3]; at 1.2 µM,3%
same,growth inhibition,[3]; at 3.7 µM,7%
same,growth inhibition,[3]; at 11.0 µM,2%
same,growth inhibition,[3]; at 33.0 µM,44%
same,growth inhibition,[3]; at 100.0 µM,76% (active)
same,growth inhibition,[4]; at 1.2 µM,12%
same,growth inhibition,[4]; at 3.7 µM,6%
same,growth inhibition,[4]; at 11.0 µM,3%
same,growth inhibition,[4]; at 33.0 µM,30%
same,growth inhibition,[4]; at 100.0 µM,98% (active)
same,growth inhibition,[5]; at 1.2 µM,-7%
same,growth inhibition,[5]; at 3.7 µM,-12%
same,growth inhibition,[5]; [16],-32%
same,growth inhibition,[5]; at 11.0 µM,-9%
same,growth inhibition,[5]; at 33.0 µM,32%
same,growth inhibition,[5]; [17],93% (active)
same,growth inhibition,[5]; at 50.0 µM,86.2% (active)
same,growth inhibition,[5]; at 100.0 µM,94% (active)
same,growth inhibition,[6]; at 1.2 µM,11%
same,growth inhibition,[6]; at 3.7 µM,12%
same,growth inhibition,[6]; [16],-1%
same,growth inhibition,[6]; at 11.0 µM,11%
same,growth inhibition,[6]; at 33.0 µM,29%
same,growth inhibition,[6]; [17],18%
same,growth inhibition,[6]; at 50.0 µM,71.9% (active)
same,growth inhibition,[6]; at 100.0 µM,96% (active)
same,growth inhibition,[7]; at 1.2 µM,-18%
same,growth inhibition,[7]; at 3.7 µM,-22%
same,growth inhibition,[7]; at 11.0 µM,-25%
same,growth inhibition,[7]; at 33.0 µM,1%
same,growth inhibition,[7]; at 100.0 µM,97% (active)
same,growth inhibition,[8]; [16],-9%
same,growth inhibition,[8]; [17],43%
same,growth inhibition,[8]; at 50.0 µM,64.5%
same,growth inhibition,[9]; at 1.2 µM,9%
same,growth inhibition,[9]; at 3.7 µM,15%
same,growth inhibition,[9]; at 11.0 µM,21%
same,growth inhibition,[9]; at 33.0 µM,39%
same,growth inhibition,[9]; at 100.0 µM,97% (active)
same,growth inhibition,[10]; [16],3%
same,growth inhibition,[10]; [17],57%
same,growth inhibition,[10]; at 50.0 µM,81% (active)
same,growth inhibition,[11]; at 1.2 µM,26%
same,growth inhibition,[11]; at 3.7 µM,25%
same,growth inhibition,[11]; [16],-27%
same,growth inhibition,[11]; at 11.0 µM,26%
same,growth inhibition,[11]; at 33.0 µM,38%
same,growth inhibition,[11]; [17],54%
same,growth inhibition,[11]; at 50.0 µM,45.1%
same,growth inhibition,[11]; at 100.0 µM,97% (active)
same,growth inhibition,[12]; at 1.2 µM,-10%
same,growth inhibition,[12]; at 3.7 µM,-16%
same,growth inhibition,[12]; at 11.0 µM,-18%
same,growth inhibition,[12]; at 33.0 µM,-2%
same,growth inhibition,[12]; at 100.0 µM,97% (active)
same,growth inhibition,[13]; at 1.2 µM,12%
same,growth inhibition,[13]; at 3.7 µM,17%
same,growth inhibition,[13]; at 11.0 µM,11%
same,growth inhibition,[13]; at 33.0 µM,33%
same,growth inhibition,[13]; at 100.0 µM,97% (active)
same,growth inhibition,[14]; [16],-25%
same,growth inhibition,[14]; [17],81% (active)
same,growth inhibition,[14]; at 50.0 µM,79.3% (active)
same,growth inhibition,[15]; at 1.2 µM,-4%
same,growth inhibition,[15]; at 3.7 µM,-5%
same,growth inhibition,[15]; at 11.0 µM,-17%
same,growth inhibition,[15]; at 33.0 µM,18%
same,growth inhibition,[15]; at 100.0 µM,97% (active)
